Bioassay records: PubChem, several laboratories
In the library only some 3.7% were active in any assay of this set; here they are far more common.
tim10-1 inh: growth inhibitors of tim10-1 mutant yeast, primary screen, luminescence, uHTS; S. cerevisiae tim10-1 ts strain growth, BacTiter-Glo, 24 h; inhibition, % at 20 µM; actives 2.2% (n = 330,000); AID 463190, 2010;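 active means inhibition of at least 40%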;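 further: mutant grown at 25 °C; 0% = DMSO wells with yeast and 100% = wells holding no yeast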
NALP3 yeast inh: NALP3 inflammasome inhibitors in reconstituted yeast, primary screen, luminescence, uHTS | AID 2825, 2010 | Yeast reconstituted NLRP3/ASC/caspase-1, beta-gal luminescence, 24 h | actives 0.39% (n = 330,000) | inhibition, % at 10 µM;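 active means inhibition of 50% or more; inactive means inhibition below 50%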;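 further: plate controls were induced DMSO wells for no effect and uninduced yeast grown without galactose for full effect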
TIM10 inh: growth inhibitors of isogenic TIM10 control yeast, primary screen, counter-screen for tim10-1 yeast inhibitor project, luminescence, uHTS | inhibition, % at 10 µM | S. cerevisiae TIM10 strain growth, BacTiter-Glo luminescence, 24 h | actives 1.4% (n = 330,000);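 active means inhibition of 40% or more at the single tested concentration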;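 further: wild-type TIM10 isogenic control strain grown at permissive 25 °C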
tim23-1 inh: growth inhibitors of tim23-1 mutant yeast, primary screen, luminescence, uHTS. S. cerevisiae tim23-1 growth, BacTiter-Glo luminescence, 24 h. inhibition, % at 20 µM. actives 1.3% (n = 330,000);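 active means growth inhibition of the mutant yeast at or above 50%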;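 further: temperature-sensitive mutant grown at 25 °C; plate controls were DMSO-treated mutant yeast for no effect and medium wells lacking yeast for full effect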
PfHsp90 set2: growth inhibition of PfHsp90-expressing yeast, primary screen, antimalarial PfHsp90 inhibitor project, S. cerevisiae, BacTiter-Glo luminescence, single point, set 2 | BacTiter-Glo ATP, 48 h; yeast lacking PDR1 and PDR3 efflux regulators | actives 0.32% (n = 310,000) | inhibition, % at 9.4 µM;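 active means every replicate shows inhibition above about 80%, whatever the replicate mean, limit read from the data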;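 further: 0% = DMSO neutral controls and 100% = 20 µM radicicol positive controls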
tim10-1 confirm: growth inhibitors of tim10-1 mutant yeast, confirmation, single concentration, luminescence, S. cerevisiae; shares compounds with tim10-1 inh; S. cerevisiae tim10-1 ts strain growth, BacTiter-Glo, 24 h; inhibition, % at 20 µM; actives 56% (n = 7,400); AID 463213, 2010;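 active means inhibition of yeast growth at or above a set limit in either of two repeat tests at 20 µM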;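 further: tim10-1 mutant grown at permissive 25 °C to find synthetic lethal compounds; 0% = DMSO yeast wells and 100% = medium wells without yeast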
TIM10 conf: growth inhibitors of wild-type TIM10 yeast, confirmation, counter-screen for tim10-1 synthetic lethality project, single concentration, luminescence, S. cerevisiae | actives 63% (n = 4,600) | AID 463215, 2010 | S. cerevisiae tim10 strain growth, BacTiter-Glo luminescence, 24 h | shares compounds with TIM10 inh | inhibition, % at 10 µM;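 active means inhibition of yeast growth at or above a set limit in either of two replicates at 10 µM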;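 further: this counterscreen used the strain with wild-type TIM10; 0% = yeast with DMSO and 100% = medium wells lacking yeast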
tim23-1 conf: tim23-1 mutant yeast growth inhibitors, confirmation, luminescence, single concentration | shares compounds with tim23-1 inh | S. cerevisiae tim23-1 growth, BacTiter-Glo luminescence, 24 h | inhibition, % at 20 µM | actives 83% (n = 4,400) | AID 463218, 2010;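 active means inhibition above about 39% in either of two replicate wells at 20 µM, limit read from the data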;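 further: temperature-sensitive tim23-1 mutant grown at 25 °C; 0% = DMSO wells with yeast and 100% = medium wells without yeast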
* hit, by the source's call; · = no result shown.

SMILES	tim10-1 inh	NALP3 yeast inh	TIM10 inh	tim23-1 inh	PfHsp90 set2	tim10-1 confirm	TIM10 conf	tim23-1 conf
CC1CCCCC1NC(=O)/C(C#N)=C/c1ccc(OCC(N)=O)cc1 (centres undefined)	48.4*	15.7	45.5*	55.5*	24.6	33.0*	16.5	49.7*
NNC(=O)COc1ccc(-c2nccc(-c3ccc(F)cc3)n2)cc1	49.2*	25.0	13.3	54.5*	13.6	29.6	·	40.7*
Cc1ccc(-n2ncc3c2CCCC3NC(=O)c2csnn2)cc1C (centres undefined)	58.6*	23.8	26.1	51.8*	-4.2	40.7*	·	43.5*
CC(Nc1ccc(Cl)cc1)c1cc(Cl)ccc1O (centres undefined)	66.2*	26.4	28.8	64.1*	3.2	57.7*	·	51.7*
O=c1[nH]nc(Br)c(=O)n1C(c1ccccc1)c1ccccc1	·	·	·	·	9.6	·	·	·
CCOC(=O)CSC1=NC(=O)/C(=C/c2ccc(Br)cc2)S1	48.5*	29.3	60.8*	60.7*	-71.0	62.1*	52.1*	69.7*
N/C(Cc1ccc([N+](=O)[O-])cc1)=N\OC(=O)c1ccc(Br)o1	84.9*	14.5	64.3*	60.3*	3.5	81.2*	11.3	44.0*
CCn1cc(CNC(=O)c2cccc([N+](=O)[O-])c2)c(C)n1	14.8	12.8	-18.6	5.7	-1.3	·	·	·
COc1ccccc1CN(Cc1nc2ccccc2c(=O)[nH]1)C(=O)Nc1ccc(C)cc1	42.8*	30.8	55.2*	59.4*	-10.6	38.2*	40.3*	51.3*
CN(C)S(=O)(=O)c1ccc2nc(NC(=O)c3cccs3)sc2c1	20.8	-10.0	27.5	40.5	6.8	·	·	·
Cc1cc(N/N=C/c2ccccc2)nc(NCc2ccccc2)n1	-0.6	29.7	-28.4	0.6	7.0	·	·	·
O=S(=O)(c1cccc(-c2csc(-c3cccnc3)n2)c1)N1CCOCC1	13.9	20.9	11.2	36.8	1.8	·	·	·
Cc1nc2ccccc2c2c(N)c3ccccc3n12	41.4*	20.7	76.6*	53.0*	34.8	47.4*	28.9	55.0*
CC(C)N1C(=O)/C(=C/c2nc3ccccc3c(=O)n2-c2ccccc2)c2ccccc21	46.0*	24.4	47.3*	59.7*	-25.0	40.0*	44.0*	57.5*
CCn1nc(NS(=O)(=O)c2ccc([N+](=O)[O-])cc2)c2cc3ccccc3nc21	2.0	19.4	10.9	8.7	-5.7	·	·	·
Cc1cccc(-n2cc(-c3ccccc3)[nH]c2=S)c1	46.0*	9.5	19.9	51.1*	-6.6	17.8	·	49.2*
Oc1ccc2ccccc2c1C=NC1CCCCC1	41.1*	4.0	17.8	54.8*	26.0	14.1	·	53.5*
O=C(C1CCC(C(=O)N2CCc3ccccc32)CC1)N1CCc2ccccc21 (centres undefined)	9.9	-0.4	-6.7	12.2	·	·	·	·
O=C(/C=C/Sc1ccccc1)c1ccc(Cl)cc1	51.0*	37.9	37.4	59.0*	8.6	47.0*	·	45.9*
Cc1cccc(NC(=O)Cc2coc3ccc4ccccc4c23)n1	45.8*	16.8	31.2	50.9*	-58.7	35.9*	·	56.0*
CCCCCCCCCCC[N+](C)(C)CC/C=C1/c2ccccc2Sc2ccc(Cl)cc21	98.0*	14.1	81.7*	89.5*	106.8*	97.2*	82.5*	93.6*
CCN(CC)S(=O)(=O)c1ccc(/C=C/C(=O)O)cc1	13.6	-3.0	-9.8	13.4	-1.5	·	·	·
O=Cc1cc(Br)c(OC(=O)N2CCOCC2)c(Br)c1	25.4	15.6	2.4	13.3	-23.2	·	·	·
CN(C)CC/C=C1\c2ccccc2Sc2cc(F)c(Cl)cc21	23.1	25.6	-0.3	-45.4	0.0	·	·	·
CC(Oc1ccc(Cl)cc1Cl)C(=O)NC1=NN(c2ccccc2)C(=O)C1 (centres undefined)	52.2*	8.8	10.9	61.3*	·	33.4*	·	-52.1
SMILES	tim10-1 inh	NALP3 yeast inh	TIM10 inh	tim23-1 inh	PfHsp90 set2	tim10-1 confirm	TIM10 conf	tim23-1 conf
CC1(c2ccccc2Cl)NC(=O)N(CC(=O)N2c3ccccc3NC(=O)C2(C)C)C1=O (centres undefined)	-8.3	8.2	-4.7	-7.0	·	·	·	·
COc1cccc(C(=O)Oc2c(CN3CCOCC3)cc(Cl)c3cccnc23)c1	43.1*	36.5	44.2*	50.7*	·	33.5*	25.0	47.8*
CC(C)=NOc1nc(NC(=O)NS(=O)(=O)c2ccccc2Cl)nc(N(C)C)n1	0.8	13.6	11.4	5.9	-3.7	·	·	·
CCOC(=O)N1CCC(NC(=O)c2ccc3c(c2)N=C(CC)c2cc(C)ccc2S3)CC1	18.9	8.6	16.2	20.7	-12.9	·	·	·
Cc1ccc(C(=O)c2coc3c2C(=O)C(=O)c2ccccc2-3)cc1	93.4*	-10.3	96.6*	85.3*	141.4*	93.7*	95.8*	94.8*
Nn1c(SCC(=O)Nc2ccc(N3CCOCC3)cc2)nnc1C1CC1	-3.9	0.4	-5.3	-10.9	·	·	·	·
O=C(Nc1cc(Sc2ccccn2)cc([N+](=O)[O-])c1)c1ccc(Cl)cc1	2.1	-2.0	2.2	1.9	-15.3	·	·	·
CC(=O)Oc1cccc(/C=c2\sc3nc(-c4ccco4)nn3c2=O)c1	54.3*	15.0	15.5	60.9*	-2.0	42.8*	·	62.6*
Cn1c(CCN2CCN(c3ccccn3)CC2)nc2cc(NS(=O)(=O)c3ccc(Cl)cc3)ccc21	6.5	-5.9	3.1	14.0	-0.7	·	·	·
COc1ccc(OCc2ccc(/C=N\NC(=O)c3sccc3C)o2)cc1	-18.4	13.7	12.3	-4.6	-2.5	·	·	·
NNC(=O)COc1ccc(F)cc1	8.5	10.1	3.8	10.2	20.7	·	·	·
Cc1oc(=O)c(NC(=O)c2ccccc2)cc1C(N)=O	5.0	4.5	3.9	3.8	-30.8	·	·	·
Cc1cccc(-c2n[nH]c(=S)n2/N=C/c2ccc(C)s2)c1	12.0	26.4	15.8	-1.6	-3.0	·	·	·
CCCC1(c2ccccc2)NC(=O)N(CC(=O)NCC2COc3ccccc3O2)C1=O (centres undefined)	-9.8	12.0	6.4	-7.7	·	·	·	·
